Compound activity as filed in PubChem.
MRP1 act – activates MRP-1 | H69AR cells + doxorubicin, viability rescue, CellTiter-Glo | viability increase, % at 10 µM | hit rate 0.61% among 140,000 | AID 799;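 active means viability gain under doxorubicin at or above a set limit, the compound median plus 3 SD, cut at about 4.7% in these data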;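 further: MRP-1 overexpressing cells given doxorubicin 25 µM after compound pretreatment; 18-22 h compound pretreatment then 72 h with doxorubicin before readout; 0% = doxorubicin-only wells and 100% = vehicle-treated cells without doxorubicin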
ERb SRC1 inh – ER-beta (human) coactivator binding inhibition | TR-FRET ER-beta LBD / SRC1-Cy5 peptide binding; receptor agonist-loaded with 1 µM estradiol | Q92731 | AID 633 | hit rate 1.3% among 86,000 | inhibition, % at 25.6 µM;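 active means compounds whose percent inhibition of the receptor-coactivator binding signal exceeds about 50% in the single-dose screen, limit read from the data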;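 further: 0% = receptor plus peptide wells without compound and 100% = peptide-only wells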
ERa coact pot – enhances coactivator binding to human estrogen receptor alpha; P03372; TR-FRET ERalpha-LBD/SRC-Cy5 coactivator binding, 2 h; 100 = basal binding, no effect; coactivator binding (% of control), % at 25.6 µM; hit rate 1.3% among 86,000; in the data active means activity above about 200%;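 further: binding measured in presence of low estradiol as agonist stimulus; 0% = peptide alone without receptor and 100% = receptor with peptide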
MRP reversal – compounds reversing MRP-mediated drug resistance. H69AR cells + 2 uM doxorubicin, CellTiter-Glo, 72 h. differential viability (reversal), % at 10 µM. hit rate 0.04% among 85,000. AID 602;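 active means viability drop by adding the cancer drug above about 55%, with treated viability meeting a 40% cutoff, limit read from the data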;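 further: viability without doxorubicin minus viability with 2 µM doxorubicin for each compound; larger differential means the compound sensitizes cells more to doxorubicin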
Smad3 inh – blocks human Smad3 binding to FoxH1 peptide; TR-FRET Smad3/Dy647-FoxH1 peptide binding, europium anti-His; inhibition, % at 25 µM; hit rate 0.29% among 88,000; P84022;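 active means compounds that reduce the energy-transfer binding signal between the protein and its labelled peptide by more than half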;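 further: 0% = Smad3 plus labelled peptide maximal FRET and 100% = peptide-only background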
Target sequence (P84022 whole entry, looked up): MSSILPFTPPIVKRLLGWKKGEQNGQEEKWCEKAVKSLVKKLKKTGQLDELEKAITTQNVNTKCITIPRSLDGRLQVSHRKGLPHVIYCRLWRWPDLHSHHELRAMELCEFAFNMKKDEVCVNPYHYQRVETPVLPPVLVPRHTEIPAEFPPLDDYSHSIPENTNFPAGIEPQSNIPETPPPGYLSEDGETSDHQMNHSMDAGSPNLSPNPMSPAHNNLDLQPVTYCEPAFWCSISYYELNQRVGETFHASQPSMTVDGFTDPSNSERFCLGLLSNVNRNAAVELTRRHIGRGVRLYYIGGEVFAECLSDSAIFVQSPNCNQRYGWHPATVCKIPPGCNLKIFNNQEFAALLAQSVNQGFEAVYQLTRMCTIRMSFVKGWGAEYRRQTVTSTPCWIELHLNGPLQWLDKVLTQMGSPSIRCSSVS
ERa SRC1 inh – blocks coactivator binding to human estrogen receptor alpha; hit rate 1.7% among 86,000; TR-FRET ER-alpha LBD / SRC-1 peptide, estradiol-bound; P03372; inhibition, % at 25.6 µM; in the data active means inhibition above about 50%;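 further: 0% = receptor plus peptide control and 100% = peptide only without receptor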
The depositor's hits bear a star; / = no result given; [ ] = dose if it differs, or a comment. This is a sample that favours compounds with a hit; in the whole collection about 2.8% have one here.

SMILES	MRP1 act	ERb SRC1 inh	ERa coact pot	MRP reversal	Smad3 inh	ERa SRC1 inh
Cc1c(/C=N/n2cnnc2)c2ccccc2n1CCOc1ccc(Cl)cc1	0	5	119	2	-6	53*
Cc1ccc(S(=O)(=O)N2CCC(C(=O)Nc3nnc(-c4ccco4)s3)CC2)cc1	-2	21	200*[fluorescence artefact?]	-15	12	25
O=C(Nc1ncc(Cc2ccc(C(F)(F)F)cc2)s1)c1ccc(-c2cccc([N+](=O)[O-])c2)o1	5.0*	/	/	/	/	/
CC(c1ccccc1)N(NC(=O)C(O)(c1ccccc1)c1ccccc1)C(=O)c1ccccc1 (stereo not given)	-4	/	/	/	/	/
CC1(C)Cc2nc3sc4c(N(CCO)CCO)ncnc4c3cc2CO1	-1	/	/	/	/	/
CCC(=O)Nc1cccc(NC(=O)CSc2nnc(C3CC3)n2C)c1	1	-11	204*	5	1	-6
COc1ccc(-c2cc(-c3ccc(OC)cc3)c(C#N)c(SC)n2)cc1	-2	39	458*[fluorescence artefact?]	-4	-68	36
O=C1C2C3C=CC(C3)C2C(=O)N1c1cccc2cccnc12 (stereo not given)	-3	51*	65	0	-4	40
CCN1C2=C(C(=O)CCC2)C(c2ccc(O)c(Br)c2)C2=C1CCCC2=O	-1	60*	59	-11	-3	56*[fluorescence artefact?]
O=C(COc1ccc(Br)cc1)c1ccc2c(c1)CCCC2	5.1*	/	/	/	/	/
CCC1(C(=O)OC)NC(c2ccccc2OC)C2C(=O)N(C)C(=O)C21 (stereo not given)	0	16	96	3	-10	14
O=C(Nc1cccc(C(F)(F)F)c1)c1cnc2n(c1=O)CCS2	0	6	285*[fluorescence artefact?]	-4	8	2
Oc1ccccc1-c1nc(N2CCN(Cc3ccccc3)CC2)c2ccccc2n1	-2	-3	237*[fluorescence artefact?]	-17	-2	-12
CCOC(=O)c1cc2c(c(CSc3nc4ccccc4c(=O)n3Cc3ccco3)c1)OCOC2	-2	37	337*	-6	7	9
C=C(C)COc1ccc2c(c1)CC[C@@H]1[C@H]3C/C(=N/O)C(=O)[C@]3(C)CC[C@@H]21	/	/	/	/	14	/
COc1ccc2[nH]c3nc(SCC(=O)Nc4ccc5c(c4)OCO5)nnc3c2c1	-4	/	/	/	/	/
COc1ccccc1N1CCN(C(=O)c2cc3c(s2)CCC3)CC1	-3	43	61	-1	5	64*
CCc1ccc(OCC(=O)Nc2ccc(-c3nc4ccccc4o3)c(O)c2)cc1	-1	70*[fluorescence artefact?]	161	3	-24	80*[fluorescence artefact?]
CCOC(=O)CC(=O)Nc1ccccc1C(=O)O	1	/	/	/	/	/
Nc1ccc(O)c(-c2nc3ccccc3s2)c1	-4	64*[fluorescence artefact?]	7	7	27	98*[fluorescence artefact?]
Cc1nn(-c2ccccc2)c(C)c1NC(=O)Cc1cccs1	-2	53*	62	-6	5	59*[fluorescence artefact?]
N#Cc1nc(COc2ccc(Br)cc2)oc1NCCN1CCOCC1	7.7*	/	/	/	/	/
CCOC(=O)Cc1ccc(NS(=O)(=O)c2ccc(SC)cc2)cc1	-2	18	52	9	3	54*
Cn1c(=S)[nH]c2[nH]c(=O)cnc2c1=O	-1	/	/	/	/	/
Cc1nc(C)c2c(=O)cc(-c3ccccc3)[nH]c2n1	-3	-23	117	-21	-4	-21
SMILES	MRP1 act	ERb SRC1 inh	ERa coact pot	MRP reversal	Smad3 inh	ERa SRC1 inh
CN(C)CCCn1cnc2cc(Cl)c(Cl)cc21	/	/	/	/	-2	/
Cc1oc(-c2ccc(Cl)cc2)cc1-c1nn2c(-c3ccco3)nnc2s1	/	45	95	-12	-15	46
Cc1ccc(S(=O)(=O)c2c(C)cc(C)nc2Cl)c(C)c1	-2	/	/	/	/	/
COc1ccc(C(C)NC(=O)C2C(=O)NC3(C)CC2c2ccccc2O3)cc1 (stereo not given)	-3	-4	95	11	6	3
Cc1cccc(-c2nc(CN3CCCC(C(=O)NC4CCCCCC4)C3)c(C)o2)c1 (stereo not given)	-4	-7	90	-15	7	-6
C/C(=N\NC(=O)C(N)=O)c1ccc(Br)cc1	-3	/	/	/	/	/
COc1cccc(C(=O)N2CCN(C(=O)c3cccc(F)c3)CC2)c1	-3	-4	131	5	-4	-15
COc1cccc2cc(C(C)=O)c(=O)oc12	-2	-11	109	5	5	-17
N#Cc1c(N)nc(SCC(=O)C23CC4CC(CC(C4)C2)C3)c(C#N)c1-c1ccc(Cl)cc1	-1	32	479*[fluorescence artefact?]	0	17	34
CCn1c(SCC(=O)Nc2ccc3c(c2)c2ccccc2n3CC)nnc1-c1cnccn1	-8	29	105	14	0	74*
C1=C(c2ccc(-c3ccccc3)cc2)Nc2ncnn2C1c1ccco1 (stereo not given)	-3	32	110	-4	2	69*[fluorescence artefact?]
O=C(Cn1nnc(-c2ccccc2NC(=O)c2cccs2)n1)Nc1ccccc1	-4	57*[fluorescence artefact?]	200*[fluorescence artefact?]	-2	-5	65*[fluorescence artefact?]
NC(=O)CC(c1ccccc1)c1ccco1 (stereo not given)	-1	-20	101	-6	8	-3
CCn1c2ccccc2c2cc(NC(=O)CSc3nnc(-c4ccc(OC)cc4)n3N)ccc21	-3	16	59	-11	8	68*
COc1ccc(C)cc1NC(=O)Nc1ccc(Br)cn1	-1	34	243*	2	6	10
Cc1ccc(S(=O)(=O)c2c(N)n(Cc3ccco3)c3nc4ccccc4nc23)cc1C	-5	3	220*	-31	1	1
COC(=O)N/N=C/c1ccc(-c2cc(Cl)ccc2Cl)o1	4.9*	/	/	/	/	/
COc1ccc(OC)c(NC(=O)C2CCN(c3cc(-c4ccccc4)nc4ncnn34)CC2)c1	0	56*[fluorescence artefact?]	127	2	3	31
O=C1SC(SCc2ccccc2)=N/C1=C\c1ccco1	-2	-13	103	-24	8	-13
CCOc1ccc(NC(=O)CSc2nnc(Cn3cnc([N+](=O)[O-])n3)n2C)cc1	-1	/	/	/	/	/
COC(=O)c1sc(NC(=O)c2oc3ccccc3c2C)nc1C	-4	-3	121	-9	5	-6
Cc1ccc([C@@]2(C)CC/C(=N\N=C3/CC[C@](C)(c4ccc(C)c(C)c4)c4cc(C)c(C)cc43)c3cc(C)c(C)cc32)cc1C	/	/	/	/	9	/
Nc1nonc1NC(=O)CSc1ncccc1C(=O)O	0	64*	101	17	14	-2
Nc1ccccc1CCCC(=O)O	/	/	/	/	7	/
O=C(NCc1ccc2c(c1)OCO2)c1ccccn1	-3	-1	98	-3	0	2
Cc1sc(NC(=O)CSc2nnc(COc3ccc(Cl)cc3)n2C)c(C#N)c1C	-3	42	317*[fluorescence artefact?]	6	6	41
